In PubChem BioAssay (NCI):
About 83,000 compounds went through this panel and 20% of them were active in at least one assay; those are over-represented in the sample as a whole.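 Assay: single dose, 48 h. Readout: percent growth (0 = no net growth; negative = cell death). Active: <10.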 A number with no mark means an inactive call. Activity calls are given as the source filed them.

What follows are molecules tested on CAKI-1 renal (assay: NCI-60 one-dose screen, 48 h (100 = growth as untreated, 0 = no growth, -100 = all killed)). Settings: 10 µM unless noted.
Description: Growth inhibition of the CAKI-1 human tumor cell line is measured as a screen for anti-cancer activity. Cells are grown in 96 well plates and exposed to the test compound for 48 hours. Compounds are tested at a single concentration, which is 10^-5 M for most compounds. The reported endpoint is percent growth (GI% or GIPRCNT), where numbers from 0 - 100% represent growth inhibition, and numbers from -100% - 0 represent cell death. For example, a value of 40 represents 60% growth inhibition. A value of 0 means no net growth occurred over the course of the experiment. A value of -40 indicates 40% of cells at the beginning of the experiment died by the end of the experiment. A value of -100 means all cells are dead at the end of the experiment.
NCI-60 Human Tumor Cell Lines Screen was performed using the standard one-dose NCI protocol, which is described in more detail at https://dtp.cancer.gov/discovery_development/nci-60/default.htm.
Compounds with GIPRCNT values below 10 were considered active. Activity score was based on GIPRCNT using the following formula: […]
Score is 0 for GIPRCNT values of 100 or above, 50 for GIPRCNT values of 0, and 100 for GIPRCNT values of -100.

Going from `Cn1ccc(=Nc2ccc(NC(=O)c3ccc(N=c4ccn(C)c5ccc([N+](=O)[O-])cc45)cc3)cc2)cc1` to `CCN(CC)c1ccc(/C=C\C(=O)c2ccc(NC(C)=O)cc2)cc1`, the growth falls from 113% to 54.9%.

Going from `CC(CSc1n[nH]c(=S)s1)c1ccccc1` (stereo not given) to `CCCOS(=O)(=O)c1ccccc1`, the growth falls from 98.5% to 91.8%.

Going from `Cc1c(O)ccc(SC#N)c1C` to `N#Cc1c2ccccc2nc2ccccc12`, the growth falls from 98.5% to 98%.

Going from `c1ccc(C2NCCNC2c2ccccc2)cc1` (stereo not given) to `O=C(NNc1ccccc1)OCc1ccccc1`, the growth falls from 97.6% to 28.3%.

First: CN1CCC(c2ccccc2)(c2ccccc2)C(=O)C1
Second: CN1CCC(CN2c3ccccc3Sc3ccccc32)C1 (stereo not given)
The growth of the first is lower: 71.2% for the first, 79.4% for the second.

Compared with `CCCCCCCCCCCC1=NCCCN1CCCC`, `CCCCCCCCCCCCCCCCCC[S+](C)CC` (stereo not given) is lower in growth: 111% for the first, 66.5% for the second.

First: CCCCCC[C@@H](O)C/C=C\CCCCCCCC(=O)OCCOC
Second: CCCCCCCCC(=O)OCCCC(CCC(CCC1CCCO1)OC(=O)CCCCCCCC)OC(=O)CCCCCCCC (stereo not given)
The growth of the first is higher: 103% for the first, 93.3% for the second.

First: CCCCCCCCCCCC[n+]1ccc2ccccc2c1
Second: CCCCCCCCCCCCCCCC[N+]1(C)CCCC1c1cccnc1 (stereo not given)
The growth of the first is lower: 40.9% for the first, 92.9% for the second.

First: O=C1/C(=C/c2ccccn2)CCc2ccccc21
Second: O=C(/C=C/c1ccccc1)c1ccccc1O
The growth of the first is higher: 84.8% for the first, 75.2% for the second.

Compared with `COC1CC(C)C(OC)c2cc(O)cc(c2O)NC(=O)/C(C)=C/C=C\C(C)C(OC(N)=O)/C(C)=C\C(C)C1OC` (stereo not given), `Cc1cc(C)c([I+]c2c(C)cc(C)cc2C)c(C)c1` is lower in growth: 54.2% for the first, 29.2% for the second.

First: NNc1ccc(Cl)cc1Cl
Second: O=C1C=CC(=O)N1c1cc(Cl)c(Cl)cc1Cl
The growth of the first is lower: 58.8% for the first, 103% for the second.

First: Nc1nc(-c2ccccc2)nc(N)c1N=O
Second: c1ccc(-c2cc3cc4ccccc4cn3c2)cc1
The growth of the first is lower: 32.4% for the first, 84.7% for the second.

First: N=C(N)Sc1cccc[n+]1[O-]
Second: O=C(CCl)N1c2ccccc2Sc2c1ccc1ccccc21
The growth of the first is lower: 79.5% for the first, 80.7% for the second.

Compared with `CCc1cnc2ccccc2c1/C=C/c1ccc(N(C)C)cc1`, `c1ccc2sc(SSN3CC4CCC(CC4)C3)nc2c1` is higher in growth: 51.6% for the first, 104% for the second.

`S=C1SCN(Cc2cccs2)CN1Cc1cccs1` was tested, and the growth was 99.4%.

For `Cc1cc(Br)c2nsnc2c1[N+](=O)[O-]`, the growth was -34.5% (active).
`O=C1/C(=C\c2ccc([N+](=O)[O-])cc2)CS(=O)(=O)C/C1=C/c1ccc([N+](=O)[O-])cc1` was tested, and the growth was -92.3% (active).
For `O=C(OC12CC3CC(CC(C3)C1)C2)c1ccc(NCc2cc(O)ccc2O)cc1`, the growth was -92.5% (active).
`Cc1nnc(N/N=C/c2ccc([N+](=O)[O-])o2)[nH]c1=O` was tested, and the growth was -23.3% (active).
With `COc1cc(-c2ccc(-[n+]3nc(-c4ccc([N+](=O)[O-])cc4)nn3-c3ccc([N+](=O)[O-])cc3)c(OC)c2)ccc1-[n+]1nc(-c2ccc([N+](=O)[O-])cc2)nn1-c1ccc([N+](=O)[O-])cc1` the growth was -9.54% (active).
With `CC(C)N=C(N)/N=C(\N)Nc1ccc2ccc3ccccc3c2c1` the growth was -81.1% (active).
For `CN(C)c1ccc(/C=C/c2cc[n+](C)c(/C=C/c3ccc(N(C)C)cc3)c2)cc1`, the growth was -4.63% (active).
With `Nc1nc(N)c2cc(Sc3cccc(C(F)(F)F)c3)ccc2n1` the growth was 9.5% (active).
`O=C1C(=O)c2cccnc2-c2ncccc21` was tested, and the growth was -29.4% (active).
`C/C(=N\NC(=S)N1CC2CCC(CC2)C1)c1ccccn1` was tested, and the growth was 0.118% (active).
With `CCN1/C(=C/C(C)=C/c2sc3ccc4ccccc4c3[n+]2CC)Sc2ccc3ccccc3c21` the growth was -97.9% (active).
